# Test results taken from PubChem BioAssay AID1159580 (chemical genetic matrix, 2015).
# The campaign covered roughly 5,500 compounds. About 2,000 (36%) were called active. Another 18% or so got no clear call; they are omitted. The list shows a part of the results. A number with no mark means an inactive call. Rule as the data show it: active = normalized growth mostly below about 0.91 (no sharp cut-off); inconclusive = no clear call, values can overlap the other calls; inactive = mostly above about 0.92.
# Experiment: chemical genetic growth profiling, strain panel (AID 1159580);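 also: tested at 20 µM; growth read once vehicle control cultures reached saturation at 30 °C; 1 = growth at the plate median or of vehicle wells; lower values mean less growth of the strain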
# Conditions: growth OD
compound,measurement,setting,value
COC(=O)COc1cc(Cl)c(Cl)cc1Cl,normalized growth,"S. cerevisiae deletion strains, locus YJR075W, strain HOC1, hits give low values",0.952
same,normalized growth,"S. cerevisiae deletion strains, locus YKL009W, strain mrt4, hits give low values",0.995
same,normalized growth,"S. cerevisiae deletion strains, locus YKL068W, hits give low values",0.955
same,normalized growth,"S. cerevisiae deletion strains, locus YKL085W, strain MDH1 (second series), hits give low values",0.949
same,normalized growth,"S. cerevisiae deletion strains, locus YKL085W, strain MDH1, hits give low values",0.949
same,normalized growth,"S. cerevisiae deletion strains, locus YKL160W, strain elf1, hits give low values",1
same,normalized growth,"S. cerevisiae deletion strains, locus YKL190W, strain CNB1, hits give low values",0.971
same,normalized growth,"S. cerevisiae deletion strains, locus YKR001C, strain vps1, hits give low values",0.916
same,normalized growth,"S. cerevisiae deletion strains, locus YKR026C, strain gcn3, hits give low values",0.992
same,normalized growth,"S. cerevisiae deletion strains, locus YKR091W, strain srl3, hits give low values",0.993
same,normalized growth,"S. cerevisiae deletion strains, locus YLL001W, strain dnm1, hits give low values",0.99
same,normalized growth,"S. cerevisiae deletion strains, locus YLL026W, hits give low values",0.993
same,normalized growth,"S. cerevisiae deletion strains, locus YLL041C, strain sdh2, hits give low values",1
same,normalized growth,"S. cerevisiae deletion strains, locus YLR027C, strain aat2, hits give low values",0.991
same,normalized growth,"S. cerevisiae deletion strains, locus YLR039C, strain RIC1, hits give low values",0.613 (active)
same,normalized growth,"S. cerevisiae deletion strains, locus YLR058C, strain SHM2, hits give low values",0.979
same,normalized growth,"S. cerevisiae deletion strains, locus YLR102C, strain apc9, hits give low values",0.957
same,normalized growth,"S. cerevisiae deletion strains, locus YLR113W, strain HOG1, hits give low values",0.879
same,normalized growth,"S. cerevisiae deletion strains, locus YLR221C, strain rsa3, hits give low values",0.987
same,normalized growth,"S. cerevisiae deletion strains, locus YLR258W, strain gsy2, hits give low values",0.994
same,normalized growth,"S. cerevisiae deletion strains, locus YLR262C, strain YPT6 (second series), hits give low values",0.863
same,normalized growth,"S. cerevisiae deletion strains, locus YLR262C, strain YPT6, hits give low values",0.662
same,normalized growth,"S. cerevisiae deletion strains, locus YLR268W, strain sec22, hits give low values",0.955
same,normalized growth,"S. cerevisiae deletion strains, locus YLR320W, strain mms22, hits give low values",1.01
same,normalized growth,"S. cerevisiae deletion strains, locus YLR330W, strain CHS5, hits give low values",0.975
same,normalized growth,"S. cerevisiae deletion strains, locus YLR342W, strain FKS1 (second series), hits give low values",1.04
same,normalized growth,"S. cerevisiae deletion strains, locus YLR342W, strain FKS1, hits give low values",0.997
same,normalized growth,"S. cerevisiae deletion strains, locus YLR357W, strain rsc2, hits give low values",0.895
same,normalized growth,"S. cerevisiae deletion strains, locus YLR370C, strain arc18, hits give low values",1
same,normalized growth,"S. cerevisiae deletion strains, locus YLR371W, strain rom2, hits give low values",0.986
same,normalized growth,"S. cerevisiae deletion strains, locus YLR384C, strain iki3, hits give low values",1.01
same,normalized growth,"S. cerevisiae deletion strains, locus YLR418C, strain cdc73, hits give low values",0.859
same,normalized growth,"S. cerevisiae deletion strains, locus YML016C, strain PPZ1, hits give low values",0.966
same,normalized growth,"S. cerevisiae deletion strains, locus YML032C, strain rad52, hits give low values",0.988
same,normalized growth,"S. cerevisiae deletion strains, locus YML120C, strain ndi1, hits give low values",0.995
same,normalized growth,"S. cerevisiae deletion strains, locus YML124C, strain tub3, hits give low values",0.96
same,normalized growth,"S. cerevisiae deletion strains, locus YMR058W, strain fet3, hits give low values",1
same,normalized growth,"S. cerevisiae deletion strains, locus YMR078C, strain ctf18, hits give low values",0.97
same,normalized growth,"S. cerevisiae deletion strains, locus YMR125W, strain sto1, hits give low values",1
same,normalized growth,"S. cerevisiae deletion strains, locus YMR129W, hits give low values",0.978
same,normalized growth,"S. cerevisiae deletion strains, locus YMR205C, strain PFK2, hits give low values",1.02
same,normalized growth,"S. cerevisiae deletion strains, locus YMR223W, strain ubp8, hits give low values",0.978
same,normalized growth,"S. cerevisiae deletion strains, locus YMR231W, strain pep5, hits give low values",0.989
same,normalized growth,"S. cerevisiae deletion strains, locus YMR263W, strain SAP30, hits give low values",0.985
same,normalized growth,"S. cerevisiae deletion strains, locus YMR307W, strain GAS1, hits give low values",1.06
same,normalized growth,"S. cerevisiae deletion strains, locus YNL067W, strain RPL9B, hits give low values",0.967
same,normalized growth,"S. cerevisiae deletion strains, locus YNL071W, strain lat1, hits give low values",0.996
same,normalized growth,"S. cerevisiae deletion strains, locus YNL128W, strain TEP1, hits give low values",0.978
same,normalized growth,"S. cerevisiae deletion strains, locus YNL153C, strain GIM3, hits give low values",0.989
same,normalized growth,"S. cerevisiae deletion strains, locus YNL183C, strain NPR1, hits give low values",0.809 (active)
same,normalized growth,"S. cerevisiae deletion strains, locus YNL209W, strain ssb2, hits give low values",1.01
same,normalized growth,"S. cerevisiae deletion strains, locus YNL233W, strain BNI4, hits give low values",0.982
same,normalized growth,"S. cerevisiae deletion strains, locus YNL248C, strain rpa49, hits give low values",1
same,normalized growth,"S. cerevisiae deletion strains, locus YNL250W, strain rad50, hits give low values",0.957
same,normalized growth,"S. cerevisiae deletion strains, locus YNL271C, strain bni1, hits give low values",0.956
same,normalized growth,"S. cerevisiae deletion strains, locus YNL298W, strain CLA4, hits give low values",0.994
same,normalized growth,"S. cerevisiae deletion strains, locus YNL307C, strain MCK1, hits give low values",0.855 (active)
same,normalized growth,"S. cerevisiae deletion strains, locus YNL322C, strain KRE1 (second series), hits give low values",0.996
same,normalized growth,"S. cerevisiae deletion strains, locus YNL322C, strain KRE1, hits give low values",0.977
same,normalized growth,"S. cerevisiae deletion strains, locus YNR049C, strain mso1, hits give low values",0.991
same,normalized growth,"S. cerevisiae deletion strains, locus YNR052C, strain pop2, hits give low values",0.993
same,normalized growth,"S. cerevisiae deletion strains, locus YOL006C, strain TOP1, hits give low values",0.895
same,normalized growth,"S. cerevisiae deletion strains, locus YOL012C, strain htz1",0.897
same,normalized growth,"S. cerevisiae deletion strains, locus YOL147C, strain pex11, hits give low values",0.964
same,normalized growth,"S. cerevisiae deletion strains, locus YOR001W, strain rrp6, hits give low values",1.01
same,normalized growth,"S. cerevisiae deletion strains, locus YOR061W, strain CKA2, hits give low values",0.974
same,normalized growth,"S. cerevisiae deletion strains, locus YOR069W, strain VPS5, hits give low values",0.979
same,normalized growth,"S. cerevisiae deletion strains, locus YOR070C, strain gyp1, hits give low values",0.985
same,normalized growth,"S. cerevisiae deletion strains, locus YOR080W, strain dia2, hits give low values",1
same,normalized growth,"S. cerevisiae deletion strains, locus YOR083W, strain WHI5, hits give low values",1
same,normalized growth,"S. cerevisiae deletion strains, locus YOR106W, strain vam3, hits give low values",1.02
same,normalized growth,"S. cerevisiae deletion strains, locus YOR136W, strain idh2, hits give low values",0.99
same,normalized growth,"S. cerevisiae deletion strains, locus YOR144C, strain elg1, hits give low values",0.975
same,normalized growth,"S. cerevisiae deletion strains, locus YOR184W, strain ser1, hits give low values",0.904
same,normalized growth,"S. cerevisiae deletion strains, locus YOR231W, strain MKK1, hits give low values",0.86
same,normalized growth,"S. cerevisiae deletion strains, locus YOR265W, strain rbl2, hits give low values",0.98
same,normalized growth,"S. cerevisiae deletion strains, locus YOR270C, strain vph1, hits give low values",1.1
same,normalized growth,"S. cerevisiae deletion strains, locus YOR290C, strain snf2, hits give low values",1.01
same,normalized growth,"S. cerevisiae deletion strains, locus YOR316C, strain cot1, hits give low values",0.964
same,normalized growth,"S. cerevisiae deletion strains, locus YPL051W, strain arl3, hits give low values",0.992
same,normalized growth,"S. cerevisiae deletion strains, locus YPL055C, strain LGE1, hits give low values",0.953
same,normalized growth,"S. cerevisiae deletion strains, locus YPL078C, strain atp4, hits give low values",1.02
same,normalized growth,"S. cerevisiae deletion strains, locus YPL106C, strain sse1, hits give low values",0.957
same,normalized growth,"S. cerevisiae deletion strains, locus YPL240C, strain hsp82, hits give low values",0.997
same,normalized growth,"S. cerevisiae deletion strains, locus YPL241C, strain CIN2, hits give low values",0.972
same,normalized growth,"S. cerevisiae deletion strains, locus YPL256C, strain CLN2, hits give low values",0.786 (active)
same,normalized growth,"S. cerevisiae deletion strains, locus YPR119W, strain clb2, hits give low values",0.955
same,normalized growth,"S. cerevisiae deletion strains, locus YPR141C, strain kar3, hits give low values",0.948
same,normalized growth,"S. cerevisiae deletion strains, locus YPR163C, strain tif3, hits give low values",0.992
same,normalized growth,"S. cerevisiae deletion strains, locus YPR167C, strain met16, hits give low values",0.976
same,normalized growth,"S. cerevisiae deletion strains, strain wtn01, hits give low values",0.962
same,normalized growth,"S. cerevisiae strains, strain wild type, hits give low values",0.969
